Source: PubChem BioAssay (Tox21)
Activity calls are given as the source filed them. Calls follow the shape of the full dose curve.

What follows are compounds tested against Gonadotropin-releasing hormone receptor (Homo sapiens) (UniProt P30968) (assay: Human gonadotropin-releasing hormone receptor (GnRHR) small molecule agonists, calcium flux assay in GnRHR-HEK293 cells (AID 1920063; also: nearly all actives have a fitted effect of over 35% in size)). Details: calcium flux fluorescence, agonist mode; series mostly up to 57.6 µM; activity change: at the top concentration.
Gonadotropin-releasing hormone receptor (Homo sapiens), sequence (P30968 whole entry, looked up): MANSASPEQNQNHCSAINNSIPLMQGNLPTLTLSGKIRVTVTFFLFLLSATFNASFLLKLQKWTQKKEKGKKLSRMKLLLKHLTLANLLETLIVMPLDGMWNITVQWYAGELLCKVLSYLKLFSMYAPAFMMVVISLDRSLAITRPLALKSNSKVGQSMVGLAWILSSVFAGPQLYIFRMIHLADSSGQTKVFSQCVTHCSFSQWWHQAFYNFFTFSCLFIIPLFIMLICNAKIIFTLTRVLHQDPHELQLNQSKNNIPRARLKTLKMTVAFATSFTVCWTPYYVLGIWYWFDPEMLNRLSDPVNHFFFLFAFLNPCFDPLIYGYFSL
Text: National Center for Advancing Translational Sciences [NCATS]
Division of Preclinical Innovation [DPI]
U.S. Environmental Protection Agency [EPA]
National Institutes of Environmental Health Sciences [NIEHS]
National Toxicology Program [NTP]
U.S. Food and Drug Administration [FDA]
Gonadotropin-releasing hormone receptor (GnRHR) is a G-protein-coupled receptor (GPCR) and acts (through phospholipase C) to increase intracellular inositol trisphosphate and then release intracellular calcium stores. Cell-based GnRHR-Hek293 calcium influx assay is using HEK293 cells that have been genetically engineered to express the human GnRHR, which activity can be measured by calcium signaling. A compound/drug can activate (agonist) GnRHR that can be monitored by levels of intracellular calcium.
GnRHR-HEK293 cells developed by Codex Corp contain human GnRHR reporter gene, which was stably integrated into HEK 293 cells. The compound activation can be detected by fluorescence intensity via calcium flux assay. This cell line has been used to screen the Tox21 10K compound library to identify GnRHR agonists.
GnRHR-Hek293 cells were dispensed at 1500cells/4uL/well in 1536-well black wall/clear bottom plates using a multidrop dispenser. After the assay plates were incubated at a 37 C/5% CO2 incubator for 18 hours, 4 uL of Calcium Dye Solution was added to each well. The plates were incubated at 37 C for 1 hour. For agonist mode, 23 nL of compounds dissolved in DMSO, positive controls or DMSO only was transferred to the assay plate by a pin tool station. The fluorescence intensity in the plates was measured using FDSS 7000EX kinetic plate reader with a filter set of Ex/Em=480/540 for 3 min at 1 sec intervals. Each test compound was measured at 15 concentrations and in triplicates.
% is scaled to controls: 0 for no effect and ±100 for the full control effect.

SMILES | activity change
CC(=O)c1ccc(Cl)c(Cl)c1Cl | 2.83% (inactive)
ON=C1CCCC1 | 2.34% (inactive)
CCCC(=O)O[C@]1(C(=O)CC)CC[C@H]2[C@@H]3CCC4=CC(=O)CC[C@]4(C)[C@H]3[C@@H](O)C[C@@]21C | 0.416% [at 26.4 µM, active compounds read high] (inactive)
CCCCCCCCCC#N | 0.76% (inactive)
CC1(C)C(=O)N(CO)C(=O)N1CO | 0.535% (inactive)
CC(C)(O)c1ccccc1CC[C@@H](SCC1(CC(=O)O)CC1)c1cccc(/C=C/c2ccc3ccc(Cl)cc3n2)c1 | -1.18% [at 26.4 µM, active compounds read high] (inactive)
O=C(O)c1ccncc1 | 1.42% (inactive)
Nc1ccc(S(=O)(=O)Nc2ccccc2)cc1 | -0.357% [at 26.4 µM, active compounds read high] (inactive)
CC1=CCC2C(C1)C2(C)C (stereo not given) | 0.27% (inactive)
[O-][n+]1cccc(CO)c1 | 0.11% [at 26.4 µM, active compounds read high] (inactive)
CCC(=O)c1cccc(Cl)c1 | -0.331% (inactive)
O=C1OC(O)C(C(Cl)Cl)=C1Cl (stereo not given) | -1.71% (inactive)
COc1ccc(N)c([N+](=O)[O-])c1 | 0.277% (inactive)
C=CS(=O)(=O)O | 0.602% (inactive)
CCCCCCCCOC(C)=O | 0.423% (inactive)
O=C(O)CCC(=O)C(=O)O | 0.0733% (inactive)
NCC(=O)O | 1.37% [at 11.8 µM, active compounds read high] (inactive)
Cc1ccc(OC(=O)c2ccccc2O)cc1 | 1.96% (inactive)
Nc1ccc(S(=O)(=O)O)c(N)c1 | -0.743% (inactive)
CC(C)=CCC/C(C)=C/CC/C(C)=C/CO | 1.54% (inactive)

SMILES | activity change
Cc1ccco1 | 1.11% (inactive)
C=CC(=O)OCCOCCOC(=O)C=C | -2.01% (inactive)
CCCCC1CCCCC(=O)O1 (stereo not given) | -0.257% (inactive)
Cc1ccc2ccccc2n1 | -1.02% (inactive)
CC(C(=O)O)c1ccc(/C=C2\CCCCC2=O)cc1 (stereo not given) | -1.57% [at 26.4 µM, active compounds read high] (inactive)
Cc1cccc(C)c1OCC(C)N (stereo not given) | 2.05% [at 26.4 µM, active compounds read high] (inactive)
O=C1[C@H]2CCCC[C@H]2C(=O)N1CCCCN1CCN(c2nsc3ccccc23)CC1 | 6.11% [at 26.4 µM, active compounds read high] (inactive)
CCCCc1ccc2c(n1)[C@@H](c1ccc(OC)cc1C[C@H](C)C(=O)O)[C@H](C(=O)O)[C@H]2c1ccc2c(c1)OCO2 | -0.428% (inactive)
CCCCOC(=O)C(C)Oc1ccc(Oc2ccc(C(F)(F)F)cn2)cc1 (stereo not given) | 1.99% (inactive)
Cc1c(C)c2c(c(C)c1O)CC[C@@](C)(CCC[C@H](C)CCC[C@H](C)CCCC(C)C)O2 | 0.131% (inactive)
COc1cccc(O)c1 | -0.992% (inactive)
CC[C@H]1OC(=O)[C@H](C)[C@@H](O[C@H]2C[C@@](C)(OC)[C@@H](O)[C@H](C)O2)[C@H](C)[C@@H](O[C@@H]2O[C@H](C)C[C@H](N(C)C)[C@H]2O)[C@](C)(OC)C[C@@H](C)C(=O)[C@H](C)[C@@H](O)[C@]1(C)O | 1.68% (inactive)
CCCCCCCC1CCCC1=O (stereo not given) | -0.407% (inactive)
CCCCCCCCCCC(=O)O | 0.394% (inactive)
CC(CC(C#N)(c1ccccc1)C(C)C)N(C)C (stereo not given) | 0.15% [at 26.4 µM, active compounds read high] (inactive)
O=C(O)c1cccc(-c2noc(-c3ccccc3F)n2)c1 | -0.903% [at 26.4 µM, active compounds read high] (inactive)
COC(=O)c1ccccc1Cl | -0.0235% (inactive)
CCN(CC)C(=O)/C(C#N)=C/c1cc(O)c(O)c([N+](=O)[O-])c1 | -0.484% [at 26.4 µM, active compounds read high] (inactive)
O=C(O)c1ccccc1Cl | -0.412% (inactive)
C/C(=N/NC(=O)c1ccncc1)C(=O)O | -0.261% [at 26.4 µM, active compounds read high] (inactive)
